Shown are actives, neighbours in structure and some others; about 3.1% of the full set was active somewhere.
Neddylation inh: inhibitors of cullin neddylation, primary screen, biochemical, TR-FRET, uHTS, NAE and Ubc12; AID 651699, 2012; actives 0.58% (n = 360,000); calls only at 25 µM; in the data active = inhibition above about 36%
Target sequence (P61081 whole entry, looked up): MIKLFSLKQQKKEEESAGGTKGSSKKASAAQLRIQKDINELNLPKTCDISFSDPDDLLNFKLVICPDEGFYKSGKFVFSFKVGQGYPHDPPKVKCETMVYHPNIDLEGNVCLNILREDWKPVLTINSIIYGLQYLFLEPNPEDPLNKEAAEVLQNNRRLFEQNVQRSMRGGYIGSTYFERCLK
Target sequence (Q13564 whole entry, looked up): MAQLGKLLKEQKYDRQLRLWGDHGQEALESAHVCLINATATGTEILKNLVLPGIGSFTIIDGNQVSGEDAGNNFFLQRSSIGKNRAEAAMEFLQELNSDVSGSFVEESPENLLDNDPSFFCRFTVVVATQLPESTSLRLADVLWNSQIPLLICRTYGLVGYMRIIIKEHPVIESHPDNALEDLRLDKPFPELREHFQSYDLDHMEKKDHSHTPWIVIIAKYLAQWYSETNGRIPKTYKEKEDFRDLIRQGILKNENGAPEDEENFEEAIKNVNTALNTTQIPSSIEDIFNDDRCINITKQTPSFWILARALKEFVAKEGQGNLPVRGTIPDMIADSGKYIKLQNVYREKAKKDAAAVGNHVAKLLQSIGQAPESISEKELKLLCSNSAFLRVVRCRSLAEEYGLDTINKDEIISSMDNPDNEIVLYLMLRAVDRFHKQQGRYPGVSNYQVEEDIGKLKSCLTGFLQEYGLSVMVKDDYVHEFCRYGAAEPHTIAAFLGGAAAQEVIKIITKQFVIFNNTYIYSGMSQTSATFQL
proKLK7 act: proKLK7 zymogen activators, primary screen, biochemical, fluorescence intensity | AID 652039, 2013 | activation, % at 7 µM | purified proKLK7, EDANS-DABCYL substrate fluorescence; 100% is mature enzyme control, 0% vehicle | Kallikrein-7 (Homo sapiens), P49862 | actives 0.9% (n = 370,000);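 active = activation above the mean of all tested compounds plus 3 SD, computed per campaign excluding outliers beyond control limits, cut at about 13% in these data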
Rin1 Abl inh: inhibitors of Rin1-Abl protein binding, primary screen, biochemical, TR-FRET. AID 588664, 2011. actives 0.4% (n = 360,000). inhibition, % at 7.35 µM; in the data active = inhibition above about 5%, passing the limit was not always enough
MBD2 DNA inh: inhibitors of MBD2 binding to methylated DNA, primary screen, biochemical, TR-FRET, DNA-binding domain, human. MBD2 binding to methylated oligonucleotide. inhibition, % at 4.4 µM. actives 0.31% (n = 370,000). AID 686964, 2013; in the data active = inhibition above about 13%
LEDGF integ inh: blockers of LEDGF/p75-dependent integrase strand transfer – biochemical, TR-FRET, high throughput, primary screen. HIV-1 integrase (with human LEDGF/p75). actives 0.64% (n = 370,000). AID 743269, 2014. inhibition, % at 3.7 µM. TR-FRET IN-LEDGF/p75 DNA integration, Eu/Cy5;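 active = inhibition above the screen-wide mean plus 3 SD, cut at about 13% in these data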;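 also: signal is the Cy5 over europium emission ratio at 671 and 618 nm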
UHRF1 MBD2 ctr: UHRF1 methylated DNA binding inhibitors, primary screen, counter-screen for MBD2 inhibitor project, biochemical, TR-FRET, human UHRF1, single concentration | E3 ubiquitin-protein ligase UHRF1 (Homo sapiens), Q96T88 | UHRF1 binding to methylated oligo | inhibition, % at 4.4 µM | actives 0.75% (n = 370,000) | AID 687016, 2013; in the data active = inhibition above about 21%;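 also: UHRF1 SRA domain binding a hemimethylated CpG hairpin DNA probe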
Rin1 Abl conf: Rin1-Abl binding inhibitor retest, confirmation, biochemical, TR-FRET; shares compounds with Rin1 Abl inh; purified proteins; inhibition, % at 7.35 µM; actives 49% (n = 1,300); AID 602124, 2011
GFP quench: GFP fluorescence inhibitors and quenchers, artefact control for Rin1-Abl interaction inhibitor project, biochemical; AID 602125, 2011; inhibitors/quenchers counterscreen; inhibition, % at 6.75 µM; actives 8.5% (n = 1,300); shares compounds with Rin1 Abl inh;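 also: ABL1-eGFP fusion protein alone without its partner RIN1-SBP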
GFP quench DR: GFP fluorescence inhibitors and quenchers, dose response, artefact control for Rin1-Abl interaction inhibitor project, biochemical | shares compounds with Rin1 Abl inh | IC50, µM | GFP fluorescence interference/quenching counterscreen | 230 tested, under 10 active; call rule not given here;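 also: ABL1-eGFP fusion protein alone without its RIN1 binding partner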
IN multimer act: HIV-1 IN multimer formation enhancers, counter-screen for LEDGF/p75 integration inhibitor project, biochemical, TR-FRET. shares compounds with LEDGF integ inh. TR-FRET HIV-1 integrase multimerization. activation, % at 7.7 µM. actives 17% (n = 2,000). AID 1053131, 2014; in the data active = activation above about 8.9%
TR-FRET interf: TR-FRET optical interference artefacts, confirmation, artefact control for LEDGF/p75-dependent integration inhibitor project, biochemical, HIV-1 IN multimerization. shares compounds with LEDGF integ inh. TR-FRET optical interference counterscreen. inhibition, % at 7.7 µM. 2,000 tested, under 10 active;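 active = inhibition above the mean over all tested compounds plus 3 SD, which no compound reached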
IN-LEDGF confirm: inhibitors of HIV-1 IN-LEDGF/p75 DNA integration, confirmation, biochemical, TR-FRET; inhibition, % at 3.7 µM; TR-FRET LEDGF/p75-dependent HIV-1 integration; shares compounds with LEDGF integ inh; actives 36% (n = 2,000); in the data active = inhibition above about 14%
Each line names hits and unclear results; the compound was inactive in the other large screens (follow-up assays come after a bar, where shown). Rule as the data show it, unless noted: active = inhibition above about 6.5%; inactive = the rest.

Cc1cccc(C)c1NC(=O)CCCCCC1NC(=O)NC1C (stereo not drawn)	Rin1 Abl inh 82.4, LEDGF integ inh 19.9 | Rin1 Abl conf 91.0 | GFP quench inactive | GFP quench DR inactive | IN multimer act inactive | TR-FRET interf inactive | IN-LEDGF confirm inactive
O=[N+]([O-])c1ccc(/C=N\NS(=O)(=O)c2ccc(F)cc2)o1	none
CCN(CC)C(=O)c1ncn2c1c(=O)[nH]c1ccccc12	none
Cc1[nH]n(-c2ccccc2)c(=O)c1C(c1cccc([N+](=O)[O-])c1)c1c(C)[nH]n(-c2ccccc2)c1=O	Rin1 Abl inh 9.1, LEDGF integ inh 26.7 | Rin1 Abl conf inactive | GFP quench inactive | IN multimer act inactive | TR-FRET interf inactive | IN-LEDGF confirm inactive
O=C(N/N=C/c1cccnc1)c1cc(O)c(O)c(O)c1	Rin1 Abl inh 62.0, LEDGF integ inh 37.6 | Rin1 Abl conf 73.9 | GFP quench 21.5 | IN multimer act 34.9 | TR-FRET interf inactive | IN-LEDGF confirm 20.0
NNC(=O)c1cc(O)c(O)c(O)c1	Rin1 Abl inh 33.6, LEDGF integ inh 61.0, UHRF1 MBD2 ctr 29.3 | Rin1 Abl conf 51.3 | GFP quench 7.1 | IN multimer act 39.0 | TR-FRET interf inactive | IN-LEDGF confirm 62.7
Nn1c(SCc2cccc3ccccc23)nnc1-c1cc(-c2ccc(F)cc2)n[nH]1	none (no result: Neddylation inh, Rin1 Abl inh)
CC(=O)Nc1ccc(-c2cc(C(=O)O)c3cc4ccccc4cc3n2)cc1	none (not shown: Neddylation inh)
CCOC(=O)c1ccc(CC(=O)c2ccc(O)c(O)c2O)o1	Rin1 Abl inh 13.5, LEDGF integ inh 73.9, UHRF1 MBD2 ctr 23.7 | Rin1 Abl conf 7.3 | GFP quench 16.1 | IN multimer act inactive | TR-FRET interf inactive | IN-LEDGF confirm 58.3
C[C@@H]1NC(=O)N[C@@H]1CCCCCC(=O)O	Rin1 Abl inh 91.6, LEDGF integ inh 82.2 | Rin1 Abl conf 95.3 | GFP quench inactive | GFP quench DR inactive | IN multimer act inactive | TR-FRET interf inactive | IN-LEDGF confirm 74.3
CCOC(=O)N1CCN(C(=O)c2ccc3oc(CCc4ccccc4)nc3c2)CC1	none
Oc1ccc(/C=N/N(c2ccccc2)c2ccccc2)c(O)c1O	Rin1 Abl inh 10.4, LEDGF integ inh 25.6 | Rin1 Abl conf inactive | GFP quench inactive | IN multimer act inactive | TR-FRET interf inactive | IN-LEDGF confirm 15.9
CC(C)(/C=N/O)N(O)C=C1C=CC(=O)C=C1	none
Oc1ccc(/C=N/N=C/c2ccc(O)c(O)c2)cc1O	Rin1 Abl inh 23.5, LEDGF integ inh 74.6 | Rin1 Abl conf 56.8 | GFP quench 16.2 | IN multimer act 31.9 | TR-FRET interf inactive | IN-LEDGF confirm 89.8
